The values below come from PubChem BioAssay (EPA / NIEHS).

Results filed as inconclusive are left out. Activity calls are given as the source filed them. Rule for the calls, unless noted: active = hit-call score of the fitted dose curve at least 0.9, where 1 is the maximum; inconclusive = response in the unintended direction; inactive = score below 0.9. Peptide text beside a SMILES is read from it.

For assay [1], the target named is Estrogen receptor beta (Homo sapiens) (UniProt Q92731). As to the kind of experiment: OT_ER_ERbERb_1440: Odyssey Thera (OT) 24-hour HEK293T Protein-Complementation Assay for Estrogen Receptor-beta/-beta Homodimer (AID 2283380).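 Note: fluorescence gain from ER beta LBD homodimer complementation read by laser scanning cytometry; scored as signal increase over DMSO baseline for both agonists and antagonists.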 The method, boiled down: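 Fluorescence increase, nuclear for agonists or whole-cell for antagonists, relative to DMSO vehicle, quantified by laser scanning cytometer after fixation and Draq5 staining. Readout from 24 h treatment of HEK293T cells carrying complementation-paired ER beta LBD (aa 310-547).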
Estrogen receptor beta (Homo sapiens), sequence (Q92731 whole entry, looked up, the tested form may be a part): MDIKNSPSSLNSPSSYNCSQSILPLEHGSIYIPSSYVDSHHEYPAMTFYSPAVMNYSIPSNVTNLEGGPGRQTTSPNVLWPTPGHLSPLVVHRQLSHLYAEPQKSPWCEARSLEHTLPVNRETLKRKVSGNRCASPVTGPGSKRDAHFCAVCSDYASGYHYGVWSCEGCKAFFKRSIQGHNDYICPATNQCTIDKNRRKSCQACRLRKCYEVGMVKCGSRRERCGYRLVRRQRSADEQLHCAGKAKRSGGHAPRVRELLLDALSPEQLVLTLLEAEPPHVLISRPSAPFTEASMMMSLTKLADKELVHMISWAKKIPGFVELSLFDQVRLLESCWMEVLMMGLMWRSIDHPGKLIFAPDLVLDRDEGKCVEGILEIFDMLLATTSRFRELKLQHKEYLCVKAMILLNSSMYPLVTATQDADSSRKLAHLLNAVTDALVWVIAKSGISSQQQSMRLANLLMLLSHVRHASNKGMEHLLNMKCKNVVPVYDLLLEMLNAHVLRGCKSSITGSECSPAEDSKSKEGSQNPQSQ

The target in assay [2] is Estrogen receptor (Homo sapiens) (UniProt P03372). In words: OT_ERa_GFPERaERE_0480: Odyssey Thera (OT) 8-hour HeLa Transcription Induction Assay for Estrogen Receptor (AID 2283381; active = hit-call score of the fitted dose curve at least 0.9, where 1 is the maximum; inactive = score below 0.9). The method, boiled down:
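An 8 h HeLa transcription-induction format with a GFP reporter under ERE control, read by fluorescence microscopy; single endpoint fitted positively with DMSO as baseline.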

Assay [3] shares this target. In words: OT_ERa_GFPERaERE_0120: Odyssey Thera (OT) 2-hour HeLa Transcription Induction Assay for Estrogen Receptor (AID 2283382). The method, boiled down: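 Two-hour compound treatment of HeLa cells preceded microscopy imaging of an inducible fluorescent reporter. Image-based quantification gave one endpoint, analysed for signal increase relative to DMSO controls.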

The target in assay [4] is Retinoic acid receptor RXR-alpha (Homo sapiens) (UniProt P19793). In words: OT_NURR1_NURR1RXRa_0480: Odyssey Thera (OT) 8-hour HEK293T Protein Complementation Assay for Nurr1/retinoid X receptor (RXR) (AID 2283385). A digest of the protocol:
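Gain in fluorescent complementation signal over DMSO, measured 8 hours after chemical dosing of human kidney HEK293T cells, indicated enhanced Nurr1–RXRα association.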

For assay [5], the target named is Peroxisome proliferator-activated receptor gamma (Homo sapiens) (UniProt P37231). In words: OT_PPARg_PPARgSRC1_0480: Odyssey Thera (OT) 8-hour Protein-Complementation Assay for Peroxisome Proliferator-activated Receptor Gamma / SRC-1 Co-activator (AID 2283387). The method, boiled down:
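Split-YFP (IFP1/IFP2) PPARg/SRC-1 reporter, HEK293T, 37 °C, 5% CO2; 8 h compound; formaldehyde fix + Draq5; high-content imaging, N/C ratio, ≥350 cells/image, positive direction vs DMSO.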

Assay [6] has the same target. As to the kind of experiment: OT_PPARg_PPARgSRC1_1440: Odyssey Thera (OT) 24-hour Protein-Complementation Assay for Peroxisome Proliferator-activated Receptor Gamma/ SRC-1 Co-activator (AID 2283388). A digest of the protocol:
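HEK293T cells transiently transfected with PPARg and SRC-1 fused via (Gly4Ser)2 linker to split Venus YFP fragments (IFP1/IFP2) were dosed 24 h; fixed, Draq5-stained, imaged at 488/635 nm; nuclear/cytoplasmic fluorescence ratio scored versus DMSO baseline, gain-of-signal.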

Assay [7] addresses Agonist Androgen Response Element (ARE), AR (gene 367) (UniProt P10275). In words: OT_AR_ARELUC_AG_1440: Odyssey Thera (OT) 24-hour CHO-K1 Luciferase Assay for Agonist Androgen Response Element (ARE) (AID 2283379). The method, boiled down: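 Readout: luciferase bioluminescence from CHO-K1 ARE-luc cells, measured 24 h post-dosing; agonism = increased mean luminescence vs DMSO controls, fitted in positive direction.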

Assay [8] has as its target Bile acid receptor (Homo sapiens) (UniProt Q96RI1). As to the kind of experiment: OT_FXR_FXRSRC1_1440: Odyssey Thera (OT) 24-hour HEK293T Protein-Complementation Assay for Farnesoid X receptor/SRC-1 Co-activator (AID 2283384). The method, boiled down: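 Single endpoint, analysed for increased fluorescence against DMSO controls. HEK293T cells carrying FXR and SRC-1 linked to complementary reporter halves were exposed to chemicals for 24 h before reading.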

Assay [9] has as its target Retinoic acid receptor RXR-alpha (Homo sapiens) (UniProt P19793). As to the kind of experiment: OT_NURR1_NURR1RXRa_1440: Odyssey Thera (OT) 24-hour HEK293T Protein Complementation Assay for Nurr1/retinoid X receptor (RXR) (AID 2283386). A digest of the protocol: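 Cell-based binding reporter: HEK293T cells, 24 h exposure, fluorescence-detected fragment complementation, DMSO as baseline.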

The nature of assay [10]: CEETOX_H295R_11DCORT: CeeTox H295R High-throughput Steroidogenesis Assay for 11-Deoxycortisol (11DCORT) (AID 2283432; active = hit-call score of the fitted dose curve at least 0.9, where 1 is the maximum; inactive = score below 0.9). Particulars: actives raise or lower the signal. A digest of the protocol:
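Steroidogenesis in human H295R cells: 48 h chemical exposure after forskolin priming, 11-deoxycortisol measured by LC-MS/MS.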

Assay [11] is described as follows: CEETOX_H295R_OHPREG: CeeTox H295R High-throughput Steroidogenesis Assay for OH-Pregnenolone (OHPREG) (AID 2283434; active = hit-call score of the fitted dose curve at least 0.9, where 1 is the maximum; inactive = score below 0.9). Conditions: actives raise or lower the signal. A digest of the protocol: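 Secreted 17alpha-hydroxypregnenolone measured by HPLC-MS/MS after liquid-liquid extraction. Human adrenal H295R cells received 48 h forskolin (10 uM) stimulation before 48 h chemical exposure at 0.1% final DMSO; MTT viability in same wells; bidirectional fit against DMSO.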

Assay [12] is described as follows: CEETOX_H295R_OHPROG: CeeTox H295R High-throughput Steroidogenesis Assay for OH-Progesterone (OHPROG) (AID 2283435; active = hit-call score of the fitted dose curve at least 0.9, where 1 is the maximum; inactive = score below 0.9). Conditions: actives raise or lower the signal. The method, boiled down:
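Human adrenocortical H295R cells, passage 10 or lower, were treated with chemical for 48 h after forskolin priming, and hormone output in the medium was quantified by LC-MS/MS.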

Assay [13] can be described thus: CEETOX_H295R_CORTIC: CeeTox H295R High-throughput Steroidogenesis Assay for Corticosterone (CORTIC) (AID 2283437; active = hit-call score of the fitted dose curve at least 0.9, where 1 is the maximum; inactive = score below 0.9). Conditions: actives raise or lower the signal. A digest of the protocol: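 Medium corticosterone was quantified by tandem mass spectrometry following 48 hours of chemical exposure (0.1% DMSO) in human H295R cells previously stimulated 48 hours with 10 uM forskolin. Viability checked by MTT; chemicals diluted and retested when viability fell below 70%.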

A short description of assay [14]: CEETOX_H295R_ESTRADIOL: CeeTox H295R High-throughput Steroidogenesis Assay for Estradiol (AID 2283440; active = hit-call score of the fitted dose curve at least 0.9, where 1 is the maximum; inactive = score below 0.9;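 note: estradiol secreted into medium quantified by LC-MS/MS after dansyl derivatisation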). Particulars: actives raise or lower the signal. A digest of the protocol:
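H295R adrenocortical cells were prestimulated with 10 uM forskolin for 48 h, then exposed to test chemical in 0.1% DMSO for 48 h. Medium estradiol was extracted with MTBE, dansyl-derivatized and quantified by HPLC-MS/MS; bidirectional fit versus DMSO.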

Assay [15] in a line: CEETOX_H295R_ESTRONE: CeeTox H295R High-throughput Steroidogenesis Assay for Estrone (AID 2283441; active = hit-call score of the fitted dose curve at least 0.9, where 1 is the maximum; inactive = score below 0.9;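 note: estrone secreted into medium measured by LC-MS/MS after dansyl derivatization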). Conditions: actives raise or lower the signal. A digest of the protocol: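 Forskolin-stimulated H295R cells are treated 48 h with chemical, and estrone in the medium is measured by LC-MS/MS. Activity is fitted in both directions relative to DMSO controls, with chemicals diluted until MTT viability reaches at least 70%.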

The nature of assay [16]: CEETOX_H295R_PROG: CeeTox H295R High-throughput Steroidogenesis Assay for Progesterone (PROG) (AID 2283442; active = hit-call score of the fitted dose curve at least 0.9, where 1 is the maximum; inactive = score below 0.9;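 for AC50: human H295R adrenal cells primed with 10 µM forskolin before dosing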). Particulars: actives raise or lower the signal. A digest of the protocol: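 H295R human adrenal cells were prestimulated with 10 uM forskolin for 48 h, then exposed to test chemical (0.1% DMSO final) for 48 h. Medium progesterone was MTBE-extracted and quantified by HPLC-MS/MS, with bidirectional fitting against DMSO.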

In assay [17] the target is Bile acid receptor (Homo sapiens) (UniProt Q96RI1). In words: OT_FXR_FXRSRC1_0480: Odyssey Thera (OT) 8-hour HEK293T Protein-Complementation Assay for Farnesoid X receptor/SRC-1 Co-activator (AID 2283383). A digest of the protocol: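 Readings were taken 8 h after dosing HEK293T cells in a split-reporter complementation format pairing FXR with SRC-1. Increased fluorescence relative to DMSO-treated wells defined activity.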
Bile acid receptor (Homo sapiens), sequence (Q96RI1 whole entry, looked up): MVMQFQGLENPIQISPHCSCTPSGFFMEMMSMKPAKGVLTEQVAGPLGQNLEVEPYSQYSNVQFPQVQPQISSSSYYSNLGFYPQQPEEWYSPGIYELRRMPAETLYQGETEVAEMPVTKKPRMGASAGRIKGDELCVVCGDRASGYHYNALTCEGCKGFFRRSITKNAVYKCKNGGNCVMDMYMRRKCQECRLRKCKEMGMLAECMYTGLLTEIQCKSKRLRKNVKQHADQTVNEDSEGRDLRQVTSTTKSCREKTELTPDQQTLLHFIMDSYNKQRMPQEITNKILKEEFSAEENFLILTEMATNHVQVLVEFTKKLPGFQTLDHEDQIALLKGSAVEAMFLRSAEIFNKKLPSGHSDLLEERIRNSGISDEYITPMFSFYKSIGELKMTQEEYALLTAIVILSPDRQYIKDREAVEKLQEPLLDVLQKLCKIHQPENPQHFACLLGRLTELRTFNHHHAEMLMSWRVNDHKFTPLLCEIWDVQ

The nature of assay [18]: CEETOX_H295R_ANDR: CeeTox H295R High-throughput Steroidogenesis Assay for Androstenedione (ANDR) (AID 2283436; active = hit-call score of the fitted dose curve at least 0.9, where 1 is the maximum; inactive = score below 0.9). Particulars: actives raise or lower the signal. The method, boiled down:
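Medium from 48 h chemical-treated H295R adrenal cells was extracted with MTBE and androstenedione measured by LC-MS/MS. Activity was fit in both directions relative to DMSO. Cytotoxic concentrations were re-tested after dilution until MTT viability reached ≥70%.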

Agonist Androgen Response Element (ARE), AR (gene 367), sequence (P10275 whole entry, looked up): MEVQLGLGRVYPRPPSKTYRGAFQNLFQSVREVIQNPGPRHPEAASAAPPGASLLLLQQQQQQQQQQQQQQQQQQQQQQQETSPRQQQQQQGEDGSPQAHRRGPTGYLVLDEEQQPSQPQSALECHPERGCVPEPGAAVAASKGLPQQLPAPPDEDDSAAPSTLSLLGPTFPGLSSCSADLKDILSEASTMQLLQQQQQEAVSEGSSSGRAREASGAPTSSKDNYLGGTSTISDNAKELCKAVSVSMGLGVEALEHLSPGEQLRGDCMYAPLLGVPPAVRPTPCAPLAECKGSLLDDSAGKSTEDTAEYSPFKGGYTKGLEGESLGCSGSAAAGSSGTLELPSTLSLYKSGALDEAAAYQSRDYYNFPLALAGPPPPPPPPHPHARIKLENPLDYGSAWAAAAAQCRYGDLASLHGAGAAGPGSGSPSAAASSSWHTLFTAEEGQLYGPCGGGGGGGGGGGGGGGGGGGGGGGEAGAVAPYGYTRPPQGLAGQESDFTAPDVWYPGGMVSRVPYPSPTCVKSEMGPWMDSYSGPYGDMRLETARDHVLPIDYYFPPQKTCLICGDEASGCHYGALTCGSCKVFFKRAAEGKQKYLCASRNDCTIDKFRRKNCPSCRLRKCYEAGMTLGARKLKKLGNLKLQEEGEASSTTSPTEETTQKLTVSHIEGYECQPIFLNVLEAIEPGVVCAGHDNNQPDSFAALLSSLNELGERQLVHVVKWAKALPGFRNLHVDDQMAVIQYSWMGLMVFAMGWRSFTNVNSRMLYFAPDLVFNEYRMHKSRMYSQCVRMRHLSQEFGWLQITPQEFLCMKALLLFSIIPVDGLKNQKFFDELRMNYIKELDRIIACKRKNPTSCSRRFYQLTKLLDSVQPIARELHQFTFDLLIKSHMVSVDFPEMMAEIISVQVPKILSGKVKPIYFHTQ
Estrogen receptor (Homo sapiens), sequence (P03372 whole entry, looked up): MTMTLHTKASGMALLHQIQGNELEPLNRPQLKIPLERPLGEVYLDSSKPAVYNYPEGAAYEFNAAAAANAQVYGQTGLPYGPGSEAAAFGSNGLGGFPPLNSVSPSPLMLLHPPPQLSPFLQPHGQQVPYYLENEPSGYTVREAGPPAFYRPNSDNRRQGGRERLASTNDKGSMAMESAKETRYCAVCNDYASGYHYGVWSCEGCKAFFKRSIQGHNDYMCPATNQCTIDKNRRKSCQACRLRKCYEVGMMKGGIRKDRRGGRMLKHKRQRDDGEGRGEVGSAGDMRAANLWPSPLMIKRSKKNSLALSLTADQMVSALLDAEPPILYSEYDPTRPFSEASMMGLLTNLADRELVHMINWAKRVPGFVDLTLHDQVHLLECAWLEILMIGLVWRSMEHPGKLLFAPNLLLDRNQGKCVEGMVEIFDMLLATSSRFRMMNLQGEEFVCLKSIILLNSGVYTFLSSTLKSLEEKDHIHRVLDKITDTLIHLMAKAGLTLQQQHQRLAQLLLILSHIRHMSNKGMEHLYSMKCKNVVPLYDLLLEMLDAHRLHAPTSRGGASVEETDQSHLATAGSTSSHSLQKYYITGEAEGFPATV
Retinoic acid receptor RXR-alpha (Homo sapiens), sequence (P19793 whole entry, looked up, the tested form may be a part): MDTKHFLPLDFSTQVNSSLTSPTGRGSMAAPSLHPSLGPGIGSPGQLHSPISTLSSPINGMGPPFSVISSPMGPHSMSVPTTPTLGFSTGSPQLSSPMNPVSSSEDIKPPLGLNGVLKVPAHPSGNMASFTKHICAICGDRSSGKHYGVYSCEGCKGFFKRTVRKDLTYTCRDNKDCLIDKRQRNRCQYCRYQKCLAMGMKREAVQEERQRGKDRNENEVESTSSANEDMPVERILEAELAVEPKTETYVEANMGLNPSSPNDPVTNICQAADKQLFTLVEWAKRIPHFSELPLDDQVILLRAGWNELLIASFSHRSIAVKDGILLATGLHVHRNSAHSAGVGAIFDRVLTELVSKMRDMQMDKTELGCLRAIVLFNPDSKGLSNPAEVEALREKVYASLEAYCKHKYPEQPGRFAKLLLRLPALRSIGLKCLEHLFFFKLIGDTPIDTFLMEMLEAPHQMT
Peroxisome proliferator-activated receptor gamma (Homo sapiens), sequence (P37231 whole entry, looked up): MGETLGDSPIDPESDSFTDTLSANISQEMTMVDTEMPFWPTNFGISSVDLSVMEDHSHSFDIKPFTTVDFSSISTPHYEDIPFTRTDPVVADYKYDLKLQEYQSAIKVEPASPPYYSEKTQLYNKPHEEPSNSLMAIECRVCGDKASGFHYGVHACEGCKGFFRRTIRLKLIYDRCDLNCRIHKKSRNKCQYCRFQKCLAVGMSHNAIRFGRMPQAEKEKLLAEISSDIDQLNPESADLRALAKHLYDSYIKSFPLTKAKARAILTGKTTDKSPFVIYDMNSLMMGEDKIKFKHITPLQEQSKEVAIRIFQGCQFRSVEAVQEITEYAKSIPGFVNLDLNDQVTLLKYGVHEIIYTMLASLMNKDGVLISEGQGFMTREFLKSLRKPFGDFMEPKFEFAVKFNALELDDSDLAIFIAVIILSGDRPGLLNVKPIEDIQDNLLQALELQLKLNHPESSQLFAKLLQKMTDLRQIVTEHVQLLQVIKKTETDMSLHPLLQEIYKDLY

As for `O=S(=O)(O)c1ccc(N=Nc2c(O)ccc3ccccc23)cc1`, the compound was classed as inactive in [1], in [2], in [3], in assay [4], in assay [5] and in assay [6].

Turning to `CC(=O)OCc1ccccc1`, the outcome in assay [7], in [1], in assay [2], in assay [3], in assay [4] and in assay [5] was inactive. The call in assay [6] was inactive.

Regarding `CCc1cccc(C)c1N`, the result in [7], in assay [2], in assay [3], in [4], in assay [5] and in assay [6] was inactive.

Consider `CCCCCCCCCC(C)=O`, for which the compound was classed as inactive in assay [7], in [1], in [2], in assay [3], in [5] and in assay [6].

For the compound `CN(C)Cc1cc(CN(C)C)c(O)c(CN(C)C)c1`, the compound was called inactive in assay [7], in assay [2], in assay [3], in assay [8], in assay [9] and in [5]. In addition, the compound was classed as inactive in assay [6].

What is called AC50 is the concentration at which the activity in the assay is half-maximal. For the compound `O=C(O)c1cc(O)c2ccccc2c1O`, the compound was called inactive in assay [1], in assay [4], in assay [9], in assay [10], in assay [11] and in assay [12]. For the same compound, the compound was classed as inactive in [13], in assay [14] and in assay [15]. Besides, the concentration at half-maximal activity (AC50) is 18.1 µM (active) in assay [2]; 25.4 µM (active) in assay [3]; 73.7 µM (active) in [5]; 73.2 µM (active) in assay [6]; 500 nM (active) in [16].

Take `CCOC(=O)c1ccc(C)cc1`: the result in assay [1], in [2], in assay [3], in assay [4], in assay [9] and in assay [5] was inactive. The compound was classed as inactive in assay [6].

`CCOC(=O)c1ccccc1C`: the half-maximal activity concentration (AC50) in [1] was 29.4 µM (active). The compound was classed as inactive in assay [2], in [3], in assay [17], in [4], in assay [9] and in assay [5]. The compound was called inactive in assay [6].

For the compound `CC(C)(C)C1CCC(=O)CC1`, the outcome in [1], in assay [2], in [3], in [17], in [8] and in assay [4] was inactive. In addition, the compound was classed as inactive in [5] and in assay [6].

For `O=C(Nc1ccccc1)c1cc(Cl)ccc1O`, the results for the AC50 in assay [1] and in assay [8] were 33.9 µM (active) and 17.5 µM (active), respectively. Further, the compound was called inactive in [2], in assay [3], in assay [17], in [4], in assay [5] and in assay [6].

Regarding `CCCCC(=O)O`, the compound was classed as inactive in assay [1], in [2], in assay [3], in [17], in [9] and in assay [5]. The compound was called inactive in assay [6].

With `CCCCCCCCC(CO)CCCCCC` (configuration not stated), the outcome in assay [1], in assay [2], in [17], in assay [8], in [5] and in assay [6] was inactive. The concentration at half-maximal activity (AC50) in assay [3] is 17.7 µM (active).

As for `CCOC(=O)C1=NOC(c2ccccc2)(c2ccccc2)C1`, the call in assay [1], in assay [2], in assay [3], in assay [17], in [8] and in [4] was inactive. Further, the result in [5] and in [6] was inactive.

`CCCCNS(=O)(=O)c1ccccc1`: the outcome in [1], in assay [2], in assay [3], in [17], in assay [8] and in [5] was inactive. Besides, in assay [6], the compound was called inactive.

Consider `O=C(O)C1CCC(C(=O)O)CC1` (configuration not stated), for which the compound was called inactive in assay [1], in [2], in [3], in [17], in assay [9] and in assay [5]. Besides, the result in assay [6] was inactive.

As for `CCCCOCCOC(=O)COc1ccc(Cl)cc1Cl`, the result in [1], in [2], in assay [3], in [4], in assay [5] and in [6] was inactive.

For `CCCCCC(=O)OCC`, the result in assay [1], in assay [2], in assay [3], in [8], in [9] and in assay [5] was inactive. In addition, the outcome in assay [6] was inactive.

For `CCCCc1ccc(Cl)cc1`, the compound was called inactive in assay [1], in assay [2], in assay [3], in [17], in assay [8] and in assay [4]. The result in assay [5] and in assay [6] was inactive.

As for `COC(=O)[C@H](Cc1ccccc1)NC(=O)[C@@H](N)CC(=O)O` (H-Asp-Phe-OMe), the call in assay [2], in assay [3], in assay [17], in [4], in assay [5] and in assay [6] was inactive.

With `Fc1ccc(Br)cc1`, the call in [2], in assay [3], in assay [4], in [9], in assay [5] and in assay [6] was inactive.

In the case of `CCOC(=O)C1=NN(c2ccc(Cl)cc2Cl)C(C)(C(=O)OCC)C1` (configuration not stated), the call in assay [10], in [11], in assay [12], in assay [18], in assay [13] and in assay [14] was inactive. In addition, the call in assay [15] and in assay [16] was inactive.

Regarding `CC(C)c1cc(C(C)C)cc(C(C)C)c1`, the compound was classed as inactive in assay [1], in [2], in assay [3], in [5] and in assay [6].

On to `CCC(C)(O)CCCC(C)C` (configuration not stated), for which the compound was called inactive in assay [2], in assay [3], in [17], in assay [8] and in assay [6].

Regarding `O=C(O)CCC(=O)O`, the compound was called inactive in [2], in [3], in [5] and in [6].

Turning to `CC1=NN(c2ccc(S(=O)(=O)O)cc2)C(=O)C1N=Nc1ccccc1` (configuration not stated), the result in assay [2], in assay [3], in assay [5] and in assay [6] was inactive.
